Screening results (PubChem BioAssay)
Shown are actives, neighbours in structure and some others; about 3.3% of the full set was active somewhere.
MazF activator = MazEF (E. coli) toxin RNase activation. P0AE70. FAM/BHQ RNA-DNA oligo cleavage fluorescence, 5 h. activation, % at 20 µM. actives 0.32% (n = 350,000). AID 504720; in the data active = activation above about 50%
BoNT-A LC inh2 = blocks Botulinum neurotoxin A light chain protease; multiplex microsphere protease substrate cleavage, flow cytometry; inhibition, % at 10 µM; actives 0.17% (n = 360,000); AID 588499; note: plate controls were buffer without enzyme for full effect and enzyme alone for no effect
Autofluor counter = flagged as autofluorescent in microsphere protease counterscreen; compound autofluorescence counterscreen, microsphere flow cytometry; active compounds read high; fluorescence intensity (concentration not given with the values); actives 3.1% (n = 360,000); AID 624483; in the data active = fluorescence intensity above about 16000; inconclusive = no clear call, values can overlap the other calls
Anthrax LF prot = inhibitors of Bacillus anthracis lethal factor protease; P15917; multiplex microsphere protease cleavage assay, LF; inhibition, % at 10 µM; actives 0.12% (n = 360,000); AID 588501; note: plate controls were buffer without enzyme for full effect and enzyme alone for no effect
SSB-PriA inh = inhibitors of Klebsiella pneumoniae PriA binding to SSB C-terminal tail; inhibition, % at 33 µM; actives 0.6% (n = 430,000); AlphaScreen SSBct-PriA binding, biotinylated peptide; in the data active = inhibition mostly above about 37%, no sharp cut-off; inactive = mostly below about 20%;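 note: plate controls were negative control peptide for no effect and reference peptide for full effect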
BoNT-F LC inh = BoNT F light chain protease inhibition | inhibition, % at 10 µM | AID 588497 | actives 0.22% (n = 360,000) | Multiplex microsphere protease cleavage assay, flow cytometry; in the data active = inhibition above about 35%, passing the limit was not always enough; inconclusive = no clear call, values can overlap the other calls; note: plate controls were buffer without enzyme for full effect and enzyme alone for no effect
Starred values were filed as active, the others as inactive; ? = inconclusive; · = not tested or not shown. Cut-off read from the data, not from the text of the source, unless noted: active = inhibition above about 30%; inconclusive = no clear call, values can overlap the other calls; inactive = below that.

SMILES	MazF activator	BoNT-A LC inh2	Autofluor counter	Anthrax LF prot	SSB-PriA inh	BoNT-F LC inh
CCOc1ccc(OCC)c(NC(=O)CCn2c(=O)oc3ccccc32)c1	-3.2	?	19376*	1.1	-3.0	0.3
CCOc1ccccc1NC(=O)CC1Nc2ccccc2NC1=O (configuration not stated)	2.2	0.4	3639	-0.5	14.4	6.6
COCCNC(=O)c1ccc(=O)n(C)n1	·	·	·	·	-2.0	·
Cc1cc(C)nc(NS(=O)(=O)c2ccc(NC(=O)CCN3C(=O)c4ccccc4C3=O)cc2)n1	0.2	-1.7	16582*	0.3	-13.5	-4.2
CCCN1CCCc2cc(CCNC(=O)c3cccc(Cl)c3)ccc21	·	·	·	·	48.0	·
COc1ccc(-c2nn(-c3ccccc3)cc2/C=C(\C#N)c2nc3ccccc3s2)cc1F	·	·	·	·	-5.0	·
O=c1[nH]cnc2sc3c(c12)CCCC3	1.3	-3.0	23869*	-1.6	-9.9	-7.1
CCCN1CCCc2cc(CCNS(=O)(=O)c3ccc(OCC)c(F)c3)ccc21	·	·	·	·	39.0*	·
Cc1cc(C)cc(NC(=O)CCNS(=O)(=O)c2ccc3c(c2)oc(=O)n3C)c1	-9.2	?	12998	-8.2	-19.9	14.4
O=C1C(Cl)=C(NCCCN2CCOCC2)C(=O)N1CCc1ccccc1	-5.1	-0.3	22919*	-9.3	-7.4	-2.3
COc1cccc(-c2nnc3sc(-c4ccccn4)nn23)c1	0.7	-0.2	2173	2.0	-20.1	-6.0
Cc1cc(=O)[nH]c(SCCOc2ccc(OC(C)C)cc2)n1	9.6	-0.5	4312	4.7	-10.0	-13.6
CCOc1cc(C(c2c(C)[nH][nH]c2=O)c2c(C)[nH][nH]c2=O)ccc1OCc1ccc([N+](=O)[O-])cc1	-0.9	0.2	22205*	-0.1	23.6	-5.5
O=C(NCCc1ccccc1)NCCn1ccnc1-c1ncccn1	·	·	·	·	96.0*	·
O=C(c1cc(-c2ccccc2)on1)N1CCc2ccccc2C1	-1.7	-0.5	2306	-3.9	-12.2	-2.6
CCCn1c2c(c(O)c(C(=O)Nc3ncccc3C)c1=O)CCCC2	4.0	0.4	22788*	-2.3	-11.8	2.5
CCc1c(C#N)c(N)nc(SCC(=O)OCc2ccccc2)c1C#N	-0.9	-3.1	17979*	-6.5	-25.1	-6.3
Cc1cc(S(=O)(=O)Nc2cccc(C(=O)O)c2)c(C)c(S(=O)(=O)c2ccc(Cl)cc2)c1	4.4	5.0	3561	1.7	8.8	0.1
CC1(C)NC(=O)N(CC(O)COc2ccccc2C(=O)Nc2ccccc2)C1=O (configuration not stated)	1.0	-2.7	23718*	-1.8	-4.3	-6.1
COc1ccc(NC(=S)Nc2cccc3ccccc23)cc1OC	-4.7	4.0	4823	-1.8	42.6*	-1.3
O=C(NCCn1nc(C(F)(F)F)cc1C1CC1)C1c2ccccc2Oc2ccccc21	·	·	·	·	-21.0	·
O=C1CSC(c2ccccn2)N1c1ccccc1 (configuration not stated)	0.0	2.1	21482*	0.1	-26.7	5.9
CCOC(=O)c1cnn(-c2ccc(Cl)cc2)c1N	·	·	·	·	-14.0	·
Cc1nn(-c2ccccc2)c(N2CCCC2)c1/C=N/Nc1ccc(S(N)(=O)=O)cc1[N+](=O)[O-]	5.7	-0.7	1753	-4.7	·	-16.6
O=C(COc1ccc2ccccc2c1Br)Nc1ncn[nH]1	-0.5	3.8	21352*	-6.1	-10.2	4.4
SMILES	MazF activator	BoNT-A LC inh2	Autofluor counter	Anthrax LF prot	SSB-PriA inh	BoNT-F LC inh
CCCc1cc2c(=O)c(-c3ccc4c(c3)OCCO4)coc2cc1OC(=O)N(C)C	·	·	·	·	2.0	·
COc1ccc(NC(=O)N2CCN(c3cccc(C(F)(F)F)c3)CC2)cc1OC	-0.6	-1.3	19995*	-4.3	6.0	-4.1
Cc1ccc(S(=O)(=O)N2CCCC2C(=O)O)s1 (configuration not stated)	-10.9	-1.8	24047*	-0.4	-9.7	-4.1
O=C1CC(SCCO)C(=O)N1c1ccccc1 (configuration not stated)	-4.0	-1.0	23642*	-1.9	-0.8	-1.8
Cc1nn(Cc2c(F)c(F)c(F)c(F)c2F)c(C)c1NC(=O)c1c([N+](=O)[O-])c(C)nn1C	0.7	-1.2	8510	-3.4	-4.2	-13.1
CC(C)(C)C1CCc2onc(C(=O)NC3CCCC3)c2C1 (configuration not stated)	3.0	-3.0	21049*	-1.8	-5.9	-5.8
COc1ccc(Oc2nc(-c3ccccn3)ncc2OC)cc1	-12.5	-3.5	3714	-0.7	28.0	-8.9
Cc1ccc(C)c(NC(=O)Cn2nnc(-c3ccc(N4CCOCC4)cc3)n2)c1	-15.7	0.4	3912	-1.5	-3.7	-4.0
Cc1cccc(OCc2ccccc2)n1	5.3	-0.2	3658	-2.7	-2.5	11.4
CCN(CC)C1=CC(=O)OC12CCCCC2	0.9	?	22472*	-4.8	-5.9	-1.2
O=C(c1ccccn1)N1CCN(C(=O)c2ccccn2)CC1	11.3	-0.5	16386*	-0.2	-12.8	-2.4
O=C(CC1NCCNC1=O)Nc1ccccc1 (configuration not stated)	1.7	0.2	3761	0.2	-5.0	-13.3
